A selection: hits, their analogues and other compounds. The true share with any hit is near 12%.
PLK1 PBD block = blocks phosphopeptide binding to human PLK1 polo-box domain | P53350 | 360,000 tested, 2.8% active | AID 720504 | Plk1 PBD binding of FITC phosphopeptide, fluorescence polarization | Potency, µM, hits mostly inhibitors; note: series mostly up to about 57 µM; nearly all actives have a fitted effect of over 65% in size
Target sequence (P53350 whole entry, looked up, the tested form may be a part): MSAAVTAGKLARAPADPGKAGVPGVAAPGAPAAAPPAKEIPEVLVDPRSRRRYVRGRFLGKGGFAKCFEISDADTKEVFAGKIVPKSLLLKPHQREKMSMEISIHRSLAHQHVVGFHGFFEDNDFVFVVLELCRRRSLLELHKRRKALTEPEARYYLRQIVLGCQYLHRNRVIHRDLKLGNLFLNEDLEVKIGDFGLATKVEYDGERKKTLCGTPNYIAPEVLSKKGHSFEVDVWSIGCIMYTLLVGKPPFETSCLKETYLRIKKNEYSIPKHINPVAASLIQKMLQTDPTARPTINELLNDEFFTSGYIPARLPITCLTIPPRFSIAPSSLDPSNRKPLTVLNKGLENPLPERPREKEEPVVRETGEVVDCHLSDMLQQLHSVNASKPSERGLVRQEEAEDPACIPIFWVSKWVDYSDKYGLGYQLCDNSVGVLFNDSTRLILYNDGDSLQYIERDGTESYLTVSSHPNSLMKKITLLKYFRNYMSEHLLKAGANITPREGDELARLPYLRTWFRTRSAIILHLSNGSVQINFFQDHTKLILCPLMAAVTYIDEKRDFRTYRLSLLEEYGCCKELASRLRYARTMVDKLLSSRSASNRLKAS
ALDH1A1 block = inhibitors of human aldehyde dehydrogenase 1A1 | P00352 | Purified ALDH1A1, NADH fluorescence, propionaldehyde substrate | Potency, µM (highest dose often 75.3 µM), actives largely listed as inhibitors | 220,000 tested, 7.3% active | AID 1030; active = well fitted inhibition curve with a large enough effect, not every such curve was filed as active; inconclusive = small, poorly fitted or top-dose-only effect, or another doubt; inactive = no such curve, though single readings can be large or run the other way
RORg inh = inhibitors of mouse ROR gamma transcriptional activity. P51450. Drosophila S2 Gal4-RORgamma UAS-luciferase reporter, 20 h. Potency, µM (top dose mostly 53.6 µM), usual class: inhibitors. 310,000 tested, 5.4% active. AID 2551; note: nearly all actives have a fitted effect of over 60% in size
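Stably transfected Drosophila Schneider cells are the test system, with ROR gamma fused to Gal4 and luciferase under UAS control; luminescence is read after 20 hr of 700 uM copper sulfate induction at ambient temperature.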
VP16 counter = counter-screen for ROR gamma inhibitors: Gal4-VP16 reporter | Drosophila S2 Gal4-VP16 UAS-luciferase, luminescence, 20 h | Potency, µM (doses to about 53.6 µM), actives largely listed as inhibitors | 310,000 tested, 3.5% active | AID 2546;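 note: Gal4-VP16 expression switched on by copper sulfate through the metallothionein promoter; nearly all actives have a fitted effect of over 50% in size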
Sfp PPTase inh = inhibitors of Bacillus subtilis Sfp phosphopantetheinyl transferase; Potency, µM, most hits filed as inhibitors; Biochemical Sfp PPTase activity, qHTS; 310,000 tested, 3.5% active; AID 1490; Q9F4F7;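 note: the enzyme is Sfp with the accession as filed and its product quenches rhodamine fluorescence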
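Step 1, compound plus 15 nM Sfp-PPTase, 15 min, room temperature. Step 2, add rhodamine-CoA (5 uM) and BHQ-2-YbbR (12.5 uM). Step 3, read 525/598 nm fluorescence at 0 and 30 min.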
Numbers stand for hits; - = inactive; ? = inconclusive; . = not tested or not shown; [ ] = dose if it differs, or a comment. Unless noted, calls come from the whole dose curve; as a rule, active = well fitted curve in the direction sought with a large enough effect; inconclusive = small, poorly fitted or top-dose-only effect, or another doubt; inactive = no such curve, though single readings can be large; an effect the other way counts as inactive or inconclusive.

SMILES | PLK1 PBD block | ALDH1A1 block | RORg inh | VP16 counter | Sfp PPTase inh
O=C(c1cc(-c2ccc3c(c2)OCO3)on1)N1CCOCC1 | - | - | 10µM | 7.9µM | -
Cc1ccc2cc(CN(Cc3nnnn3C3CCCCC3)CC3CCCO3)c(=O)[nH]c2c1 (stereo unspecified) | - | 8.91µM | - | - | -
COc1ccc(N=C2S/C(=C\c3ccc(OC(C)C(=O)O)c(OC)c3)C(=O)N2CCc2c[nH]c3ccccc23)cc1 (stereo unspecified) | ? | 14µM | - | - | ?
CCC(C)[C@@H]1NC(=O)N(CCCN2CCCC2=O)C1=O (stereo partly specified) | - | . | - | - | -
COc1ccc(C(=O)NCCCc2nc3ccccc3n2Cc2ccccc2C)cc1OC | - | - | ? | - | -
CCOC(=O)Cc1c(C)nc2c(-c3ccccc3)c[nH]n2c1=O | - | ? | 7.9µM | -[0.365 µM] | -
Cc1cccc(C)c1NC(=O)c1nc(S(=O)(=O)Cc2ccccc2)ncc1Cl | ? | . | 10µM | 5.01µM | ?
COc1ccc(-c2cc(C3C4C=CCCC4(C)C(=O)N3Cc3ccccc3)ccc2F)cc1OC (stereo unspecified) | . | . | - | - | ?
CC(C)c1ccc([C@@H]2O[C@H](CCc3ccccc3)CC3=C2C(=O)OC(C)(C)O3)cc1 | - | . | . | . | .
CN(C)S(=O)(=O)N1C(=O)c2ccccc2C1=O | - | - | - | - | 13µM
Cc1cc(NS(=O)(=O)c2ccc(Nc3nc(-c4sc(N)nc4C)cs3)cc2)no1 | 30µM | - | - | - | 50µM
CCOc1ccc(C(CC(=O)O)NS(=O)(=O)c2ccc(C)cc2)cc1OC (stereo unspecified) | 21.2µM | - | - | - | -
COc1cccc(C(C)(O)c2nc(-c3cnn(C)c3)cs2)c1 (stereo unspecified) | - | . | . | . | .
CSc1ccccc1NC(=O)CN(C)Cc1cccc(Cl)c1 | - | ? | - | - | 32µM
O=C1CCCC2[C@@H]3CCC[N@+]4([O-])CCC[C@H](CN12)C34 (stereo partly specified) | . | - | - | - | -
Clc1ccccc1/C=N/NC1=Nc2cccc3cccc1c23 | - | - | 0.282µM | ? | -
O=C(NC(=S)Nc1cc(S(=O)(=O)N2CCOCC2)ccc1N1CCOCC1)c1ccco1 | - | - | - | - | -
O=C(NC1CCCCC1)C1c2ccccc2OCC(=O)N1Cc1ccco1 (stereo unspecified) | - | . | . | . | .
C=CCn1c(Cc2nc3ccc(Cl)cc3[nH]2)n[nH]c1=S | - | 10µM | ? | - | 50µM
CCC(Oc1ccccc1)C(=O)Nc1nnc(C)s1 (stereo unspecified) | ? | - | - | - | -
S=c1c2c(nc3nc[nH]n13)CCC2 | - | . | ? | 0.891µM | 14.1µM
COc1ccc(CN2CCN(c3ccccn3)CC2)c(OC)c1 | - | - | - | - | -
CCC(=O)N(Cc1cc(=O)[nH]c2ccccc12)c1cccc(C)c1 | - | 39.8µM | - | - | ?
CN(C)/C=N/c1nc2nccc(-c3cccc(Cl)c3)n2n1 | 27µM | ? | - | - | -
Cc1ccc(S(=O)(=O)N2CCN(C(C(=O)Nc3ccc(F)cc3)c3ccccc3)CC2)cc1 (stereo unspecified) | - | ? | - | - | -
SMILES | PLK1 PBD block | ALDH1A1 block | RORg inh | VP16 counter | Sfp PPTase inh
CCOC(=O)[C@]12CCC=C1N(Cc1ccc3c(c1)OCO3)C(=O)[C@H](CC(=O)NCc1ccc(C)o1)C2 | - | . | . | . | .
COc1ccc(C(=O)CSc2nc(-c3ccccn3)nc(C)c2Cl)cc1 | - | . | 2.82µM | ? | -
CN1C(=O)/C(=C/c2ccc(-c3ccccc3[N+](=O)[O-])o2)SC1=Nc1ccc(Cl)c(C(=O)O)c1 | 27µM | 13µM | - | ? | 14µM
CCOc1ccc(-n2cc(-c3ccc(OC)c(OC)c3)[nH]c2=S)cc1 | 24µM | ? | 1.3µM | ? | ?
Cc1ccc(-c2nc3c(Cl)cc(C(F)(F)F)cn3c2Cc2cccc(F)c2)cc1 | - | . | . | . | .
O=C(OCc1ccccc1)N1CCC2CC1c1cc(N3CCN(S(=O)(=O)c4cccc5ccccc45)CC3)ccc12 (stereo unspecified) | - | . | . | . | .
COc1ccc(-n2c(-c3ccc(Cl)cc3Cl)n[nH]c2=S)c(OC)c1 | 24µM | . | 4µM | 6.3µM | -
Cc1ccc(CN2CCCN(C)CC2)c(C)c1 | 18.9µM | . | - | - | -
Cn1c(CNC(=O)c2ccccc2F)nnc1SCc1ccc(Cl)cc1 | - | - | - | - | -
O=C(OCc1nnc(-c2ccc(Cl)cc2)o1)c1ccc(O)cc1 | - | - | - | - | -
O=C(NC(=S)Nc1ccc(S(=O)(=O)Nc2nccs2)cc1)c1ccc(F)c(F)c1 | - | 25.1µM | -[10 µM] | - | -
CC(C)CNC(=O)Cn1nc(C(F)(F)F)c2c1CCCC2 | - | - | - | - | -
CCC(=O)N1CCN(c2ccccc2NC(=O)c2ccc([N+](=O)[O-])o2)CC1 | - | . | ? | ? | -
Cc1cc(C)nc(SCC(=O)c2ccc(O)c(O)c2)n1 | - | . | - | ? | ?
CC(C)c1ccc(NC(=O)C2(C)Cc3c(-c4cccc(C(F)(F)F)c4)ccnc3O2)cc1 (stereo unspecified) | - | . | . | . | .
O=C(CCCCC(=O)NN=Cc1ccc(Cl)cc1)NN=Cc1ccc(Cl)cc1 | - | . | . | . | .
COc1cccc(C2C(C(=O)c3cccs3)=C(O)C(=O)N2CCN(C)C)c1OC (stereo unspecified) | ? | ? | - | - | -
CCc1ccc(/C=C2/C(=O)N(CC)C(=S)N2C)s1 | 24µM | ? | ? | - | -
CCC(=O)Nc1ccc(C(=O)Cn2ncc(Cl)c(Cl)c2=O)cc1 | - | 2.24µM | - | - | -
COc1ccc(S(=O)(=O)N2CCCOC2CNC(=O)C(=O)NCc2ccccc2C)cc1 (stereo unspecified) | - | . | . | . | .
C=CCC(CC=C)(NC(=O)c1ccccc1)c1ccccc1 | ? | - | - | 18µM | -
CS(=O)(=O)N1CCC2(CC1)CN(Cc1nccs1)C2 | . | - | - | - | -
COc1ccccc1CC(=O)Nc1ccc2c(c1)OC1(CCCC1)O2 | - | . | . | . | .
CCn1c(-c2csc3c2CCCC3)n[nH]c1=S | - | ? | 3.98µM | 4.47µM | -
Cc1ccc(C(=O)CC(C(=O)O)c2cn(CCC#N)c3ccccc23)cc1 (stereo unspecified) | 26.7µM | - | - | - | -
SMILES | PLK1 PBD block | ALDH1A1 block | RORg inh | VP16 counter | Sfp PPTase inh
O=C(Nc1cccc2[nH]c([C@H]3C[C@H](O)[C@@H](CO)O3)nc12)NC(c1ccccc1)c1ccccc1 | - | . | . | . | .
C/C(=N\NC(=O)c1cccc(N/N=C(\C)c2ccccc2)c1)c1ccccc1 | - | 12µM | ? | ? | -
COC(=O)c1ccc(CCc2cc(O)ccc2O)cc1 | ? | 0.63µM | . | . | .
COC(=O)N/N=C/c1cn(CCOc2ccccc2OC)c2ccccc12 | - | . | - | - | -
CCOC(=O)CC(=O)CSc1ncnc2c1nnn2-c1ccc(OC)cc1 | - | - | 8.9µM | - | -
COc1ccc(N2CCN(CCNC(=O)c3ccc4c(c3)[nH]c(=S)n3c5ccccc5nc43)CC2)cc1 | - | ? | 6.31µM | 3.55µM | -
C=CCC(O)[C@H](Cc1cnc2ccccc2c1)[C@H](/C=C/CCCC)c1ccccc1 (stereo partly specified) | . | . | - | - | -
CNc1c(C(=O)O)ccc2c1C(=O)c1ccccc1C2=O | - | - | - | ? | -
